Compounds with a hit are over-represented: about 2.2% of the library has one in this group of screens.
Mito fusion yeast = qHTS Assay for Small Molecule Inhibitors of Mitochondrial Division or Activators of Mitochondrial Fusion. S. cerevisiae fusion-defective mutant growth rescue, CellTiterGlo 48 h. Potency, µM (series often up to 46.1 µM), most hits filed as activators. 0.23% of 320,000 active. AID 485298, 2010; further: nearly all actives have a fitted effect of over 45% in size
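S. cerevisiae fusion-defective temperature-sensitive mutants (e.g. fzo1-1, mgm1-5) grown 48 h at 37C in YPEG (ethanol/glycerol non-fermentable) medium with 23 nl compound per well; growth rescue read as CellTiterGlo luminescence.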
TDP43 rescue = qHTS of TDP-43 Inhibitors; TDP-43 expressing yeast growth rescue, BacTiter-Glo, 24 h; Potency, µM (series often up to 46.1 µM), actives largely listed as activators; 1.8% of 410,000 active; further: nearly all actives have a fitted effect of over 50% in size
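Yeast cells expressing TDP-43 under galactose induction are exposed to compounds for 24 hr at 30 deg C. BacTiter-Glo luminescence measures growth, so protective compounds score as activators.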
ERG Ets-DNA blk = qHTS for Small Molecule Inhibitors of the ERG Ets/DNA interaction | fluorescence polarization, His-ERG Ets domain / labelled DNA | Potency, µM (highest dose often 76.9 µM), hits mostly inhibitors | 0.028% of 370,000 active; active means well fitted inhibition curve with a large enough effect in the polarisation, with a control signal flat; inconclusive means small, poorly fitted or top-dose-only effect, or effect the other way, or a change in a side signal; inactive means no such curve, though single readings can be large or run the other way; the % refers to the polarisation;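 further: polarization taken with two DNA probes labelled with fluorescein and Texas red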
Target sequence (P11308 whole entry, looked up, the tested form may be a part): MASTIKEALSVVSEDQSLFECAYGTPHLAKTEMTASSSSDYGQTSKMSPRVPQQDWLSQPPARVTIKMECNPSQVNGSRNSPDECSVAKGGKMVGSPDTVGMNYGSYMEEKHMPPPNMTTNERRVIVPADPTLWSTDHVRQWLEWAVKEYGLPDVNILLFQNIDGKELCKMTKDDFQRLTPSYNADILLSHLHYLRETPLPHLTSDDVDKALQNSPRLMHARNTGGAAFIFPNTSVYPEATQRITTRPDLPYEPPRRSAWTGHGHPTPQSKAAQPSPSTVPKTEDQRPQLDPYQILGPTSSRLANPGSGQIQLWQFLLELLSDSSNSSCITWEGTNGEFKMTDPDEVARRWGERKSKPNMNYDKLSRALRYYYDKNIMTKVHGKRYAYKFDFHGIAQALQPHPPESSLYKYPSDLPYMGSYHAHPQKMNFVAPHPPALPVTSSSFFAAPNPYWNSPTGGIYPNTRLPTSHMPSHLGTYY
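His-tagged ERG Ets domain (1 uM in the protein solution; 300mM KCl, 50mM Tris-HCl, 1mM EDTA, 1mM DTT, pH 7.5) received compound, then a probe mix of 5 nM fluorescein-DNA and 100nM Texas-615-DNA. Fluorescence polarization was read for both dyes.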
FUS yeast rescue = qHTS for Suppressors of FUS Proteinopathy: Primary screen using FUS-linked yeast assay; S. cerevisiae FUS-expressing, growth rescue, OD600, 24 h; Potency, µM (doses to about 76.6 µM), hits mostly activators; 0.24% of 390,000 active; further: nearly all actives have a fitted effect of over 55% in size
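Restored growth of FUS-toxic S. cerevisiae, read as 600 nm absorbance after 24 h at 30C in galactose medium (starting OD 0.005). Controls CP55940 and DMSO.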
aSyn yeast inh = qHTS of alpha-syn Inhibitors. AID 652106, 2013. 0.14% of 370,000 active. Yeast expressing alpha-synuclein, growth rescue, BacTiter-Glo, 24 h. Potency, µM (series often up to 46.1 µM), hits mostly activators; further: nearly all actives have a fitted effect of over 65% in size
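Readout is rescue of growth in alpha-synuclein-expressing yeast, so inhibitors of toxicity appear as activators. Growth after 24 hr at 30 deg C in galactose medium is quantified by luminescence.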
Abeta yeast res = qHTS for compounds that reverse cellular toxicity of Amyloid beta (A-beta) peptide in yeast: Primary Screen | yeast expressing A-beta42, growth rescue, OD600, 48 h; response scale: 0% DMSO, 100% iron-clioquinol control | Potency, µM (highest dose often 46.1 µM), usual class: activators | 0.063% of 410,000 active | AID 1347071, 2019; further: nearly all actives have a fitted effect of over 55% in size
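Yeast A-beta toxicity model in growth medium with pinned compounds, 48 h at 30 C; growth read as absorbance at 600 nm. Normalized to FeCl3/clioquinol equimolar mix (positive) and DMSO (negative).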
Numbers stand for hits; – = inactive; ? = inconclusive; · = not tested or not shown. Unless noted, the call rests on the fitted dose curve; in most records, active means well fitted curve in the direction sought with a large enough effect; inconclusive means small, poorly fitted or top-dose-only effect, or another doubt; inactive means no such curve, though single readings can be large; an effect the other way counts as inactive or inconclusive.

SMILES	Mito fusion yeast	TDP43 rescue	ERG Ets-DNA blk	FUS yeast rescue	aSyn yeast inh	Abeta yeast res
O=C(Nc1ccc(Cl)c(Cl)c1)c1cccnc1	–	17.8µM	–	–	–	–
O=C(c1cc(-c2ccccc2Cl)nc2ccccc12)N1CCN(c2ccccc2O)CC1	?	20µM	–	–	–	–
OCCCCC#Cc1c(-c2ccsc2)sc2ccccc12	–	14.1µM	–	–	–	–
CN(C)c1ccc(CC2C(=O)Nc3ccccc32)cc1 (configuration not stated)	–	–	–	–	–	–
O=C1CC(c2ccccc2)CC2=C1C=Nc1ccccc1N2 (configuration not stated)	–	–	–	–	–	–
Cc1cc(C)nc(N(C#N)Cc2ccc(Br)cc2)n1	?	14.1µM	–	–	–	–
S=C1NC2(CCCCCC2)N=C1c1ccccc1	–	?	–	–	–	5µM
CCOCCCNC(=S)N1CCN(c2nc(-c3ccc(F)cc3)cs2)CC1	–	25.1µM	–	–	–	?
CCOC(=O)c1ccc(NC(=O)CSc2cn(CC(=O)N3CCCC3)c3ccccc23)cc1	·	?	–	–	·	–
Cc1ccc(S(=O)(=O)N2CCN(c3nc(-c4ccc(CN5CCNCC5)s4)nc4ccccc34)CC2)cc1	·	·	·	·	–	·
Cc1nn2c(-c3ccco3)nnc2c2ccccc12	–	8.9µM	?	–	·	–
CC1CCN(c2nc(-c3ccco3)c3c(c2C#N)CC(C)(C)OC3)CC1	–	11.2µM	–	–	–	–
Cc1nc2ccc(NS(=O)(=O)c3ccccc3Cl)cc2s1	–	18µM	–	–	–	–
O=C(Nc1ccc(Br)c(C(F)(F)F)c1)[C@@H]1CC=C[C@@H]2CCN(CC3CC3)C(=O)[C@@H]21	·	·	·	–	·	·
Cc1cccc(C)c1NC(=O)CCCN1C(=O)C(c2ccccc2)Oc2cccnc21 (configuration not stated)	12.6µM	–	–	–	–	–
c1ccc(-n2ncc3c(N4CCN(CCOc5cccc6ccccc56)CC4)ncnc32)cc1	–	20µM	–	–	–	–
CCC(O)c1cc2c(cc1NC(=O)c1cccc(Br)c1)OCCO2 (configuration not stated)	·	13µM	–	–	–	–
c1ccc(CN2CCN(c3ncnc4c3cnn4-c3ccccc3)CC2)cc1	·	–	–	–	·	–
Cc1cc(Nc2cc(Cl)ccc2C)n2nc(Cc3ccccc3)nc2n1	·	35µM	–	–	·	–
O=C(Cn1nc(-c2ccco2)ccc1=O)Nc1cc(C(F)(F)F)ccc1Cl	–	–	–	–	–	–
Cc1cc(C(=O)N/N=C/c2ccc(OCc3ccccc3)cc2)c(C)o1	–	12.6µM	–	–	–	?
COc1ccc(-c2nc3ccc(Br)cn3c2Cc2cccc(F)c2)cc1OC	·	14.1µM	·	–	–	–
COC(=O)c1c(C)oc2ccc(N(C(=O)c3ccncc3)S(=O)(=O)c3c(C)cc(C)cc3C)cc12	·	–	–	–	·	–
CCCN(Cc1ccccc1)C(=S)NC(=O)c1ccccc1[N+](=O)[O-]	–	?	–	–	–	–
CC(C)CC(=O)NCC1(N(C)C)CCCCC1	·	–	–	–	·	–
SMILES	Mito fusion yeast	TDP43 rescue	ERG Ets-DNA blk	FUS yeast rescue	aSyn yeast inh	Abeta yeast res
CCc1nc2nc(C)cc(Nc3cc(C)ccc3C)n2n1	·	20µM	–	–	·	–
COc1ccc(CNCc2ccc(C(=O)O)s2)cc1	·	–	–	–	·	–
CCCC[C@H]1C2CC(OC(=O)Nc3ccccc3C)C(C2)[C@H]2CCCCN21 (some centres not stated)	·	·	·	–	·	·
Cc1cc(C)c(S(=O)(=O)Nc2cccc3cccnc23)c(C)c1	·	·	·	·	–	·
CC(=O)NC(c1ccc(N(C)C)cc1)c1cc(Cl)c2cccnc2c1O (configuration not stated)	·	28.2µM	·	–	–	–
CC(C)c1ccc(Nc2c(-c3ccc(N(C)C)cc3)nc3cnccn23)cc1	·	–	–	–	·	–
CSc1ccc(S(=O)(=O)Nc2ccc3c4c(cccc24)CC3)cc1	–	–	–	–	13µM	–
COc1ccc(-c2nnc(-c3ccc(N)cc3)o2)cc1	–	10µM	–	–	–	–
COc1ccc(OC)c(-c2nnc3n2N=C(c2ccc(OC)c(OCC4CC4)c2)CS3)c1	·	·	·	28µM	·	–
CCCCNS(=O)(=O)CC1NCc2cc(F)ccc21 (configuration not stated)	·	·	·	–	·	·
Cc1cccc(C(=O)N2CCC(=O)N(C(COCc3ccc(Cl)cc3)Cc3ccccc3)CC2)c1 (configuration not stated)	?	35µM	–	?	?	–
CCCc1nnc(NC(=O)c2nc(S(=O)(=O)Cc3ccc(C)cc3)ncc2Cl)s1	–	11µM	–	–	–	–
CCN(Cc1ccccc1)c1ccc(/C=C(\C#N)c2ccccn2)cc1	–	–	–	–	–	–
Cn1c(N)c(C(=O)CSc2ccc3c(c2)OCCO3)c(=O)n(C)c1=O	–	–	–	–	–	–
CCC(Oc1ccccc1)C(=O)Nc1ccc2oc(-c3ccc(OC)cc3)nc2c1 (configuration not stated)	·	–	–	–	·	–
CCc1cccc(C)c1Nc1nc2ccccc2n2cnnc12	–	–	–	–	–	–
CCn1c2ccccc2c2cc(Nc3cc(C)nc4ncnn34)ccc21	16µM	16µM	–	–	–	–
COc1ccc(CCNC(=O)c2ccc3c(c2)ncn3C2CCCCC2)cc1	·	·	·	–	·	·

Screening results as filed in PubChem BioAssay.
